In PubChem BioAssay (NCATS):
Results filed as inconclusive are left out. Calls of active or inactive are those of the source. Unless noted, calls come from the whole dose curve; as a rule, active = well fitted curve in the direction sought with a large enough effect; inconclusive = small, poorly fitted or top-dose-only effect, or another doubt; inactive = no such curve, though single readings can be large; an effect the other way counts as inactive or inconclusive.

Key:
[1] = biological target: Estrogen receptor (Homo sapiens) (UniProt P03372); assay: qHTS assay for small molecule agonists of estrogen receptor alpha signaling (AID 588514; calls by dose curve;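 note: 0% = vehicle only and 100% = reference agonist; nearly all actives have a fitted effect of over 70% in size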)
Procedure, shortened: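 Cells were plated at 5000/well, incubated 4 hrs at 37 C, dosed with compound titration series, incubated 18 hrs at 37 C, loaded with CCF4 dye for 2 hrs at RT, then fluorescence was read.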

[2] = biological target: Peroxisome proliferator-activated receptor gamma (Homo sapiens) (UniProt P37231); assay: qHTS assay for small molecule agonists of peroxisome proliferator-activated receptor gamma signaling (AID 588536; active = well fitted curve in the direction sought with a large enough effect in the signal ratio, with a control signal flat, not every such curve was filed as active; the % refers to the signal ratio;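 note: 0% = DMSO basal wells and 100% = rosiglitazone at 2 µM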)
Procedure, shortened: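 HEK293 UAS-bla reporter line, 1% charcoal/dextran FBS; titration, 16 h, 37 C; CCF4 loading 2 h RT; fluorescence 460/530 nm. Normalized to rosiglitazone 2 uM = 100%, DMSO = 0%.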

[3] = qHTS assay for small molecule agonists of retinoid X receptor alpha signaling (AID 588544; calls by dose curve;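 for activation: 0% = DMSO basal wells and 100% = reference agonist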); details: HEK293T RXRa-UAS-bla, beta-lactamase reporter, 18 h; 530 nm emission
[4] = biological target: Retinoic acid receptor RXR-alpha (Homo sapiens) (UniProt P19793); assay: as above
[5] = biological target: Thyroid hormone receptor beta (Homo sapiens) (UniProt P10828); assay: qHTS assay for small molecule agonists of thyroid hormone receptor beta signaling (AID 588545; calls by dose curve;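 note: 0% = DMSO only and 100% = 10 nM T3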)
Procedure, shortened: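 Efficacy and EC50 values derive from Hill fits of qHTS titration data, normalized to 10 nM T3 and DMSO-only wells. HEK 293 reporter cells were stimulated for 18 hrs at 37 C, with beta-lactamase activity measured by CCF4 fluorescence.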

[6] = qHTS assay for small molecule antagonists of retinoid X receptor alpha signaling (AID 588546; active = well fitted inhibition curve with a large enough effect in the signal ratio, with a control signal flat, not every such curve was filed as active; the % refers to the signal ratio;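 note: cells stimulated with 9-cis-retinoic acid as agonist; % is set by controls: 0 for no effect and ±100 for the full control effect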); details: HEK293T RXRa-UAS-bla, beta-lactamase ratio, antagonist mode; measured here: W530 green channel, cytotoxicity proxy
Procedure, shortened: (§1)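 Beta-lactamase reporter inhibition, read as CCF4 fluorescence ratio (ex 405, em 460/530 nm) after 2 h at RT. HEK293T UAS-bla cells, 2500/well, were stimulated with 9-cis-RA at 500 or 100 nM final alongside test compound for 18 h at 37 C.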

[7] = biological target: Retinoic acid receptor RXR-alpha (Homo sapiens) (UniProt P19793); assay: as above; details: HEK293T RXRa-UAS-bla, beta-lactamase ratio, antagonist mode
Procedure, shortened: as §1

[8] = qHTS assay for small molecule activators of the p53 signaling pathway (AID 651743; active = well fitted activation curve with a large enough effect in the signal ratio, not every such curve was filed as active; the % refers to the signal ratio; note: series mostly up to about 92 µM; % of control where 0% means no effect); details: HCT-116 p53RE-bla, beta-lactamase FRET ratio, 16 h; activation: stronger effect = higher value
Procedure, shortened: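 Read-out is fluorescence intensity from the LiveBLAzer B/G FRET substrate, added for 2 hours at room temperature after HCT-116 p53RE-bla cells had been incubated with compounds for 16 hours at 37 C.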

[9] = qHTS assay for environmental chemicals that activate the Aryl hydrocarbon Receptor (AhR) signaling pathway (AID 651777); details: 1A2-DRE human hepatoma cells, luciferase, 24 h; activation: stronger effect = higher value; note: % of control where 0% means no effect; nearly all actives have a fitted effect of over 15% in size
Procedure, shortened: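 Luminescence read-out: One-Glo added for 30 min at RT after 24 hr compound treatment (37 C, 5% CO2) of human hepatoma cells expressing a DRE/CYP1A2 promoter–luciferase reporter; increased signal indicates AhR activation.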

[10] = biological target: Peroxisome proliferator-activated receptor alpha (Homo sapiens) (UniProt Q07869); assay: qHTS assay for small molecule agonists of the peroxisome proliferator-activated receptor alpha (PPARalpha) signaling pathway (AID 651778); details: PathHunter PPARalpha complementation, chemiluminescence, 6 h; max response: stronger effect = higher value; note: % of control where 0% means no effect
Procedure, shortened: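 Chemiluminescence from complemented enzyme reported PPARalpha activation in cells after 6 hr of compound treatment at 37 C. The detection reagent was incubated for 60 min at room temperature, and compounds were scored as agonists.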

[11] = qHTS assay for small molecule agonists of the antioxidant response element (ARE) signaling pathway measured by Nrf2-dependant transcriptional activity (AID 720636; active = well fitted curve in the direction sought with a large enough effect in the repeat runs; an effect the other way counts as inactive or inconclusive;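 note: HepG2 cells with an ARE-driven luciferase reporter; % of control where 0% means no effect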)
Procedure, shortened: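 HepG2 ARE-luc reporter line, 1% dialyzed FBS; 6 hr attachment at 37 C, compound pinned in, 16 hr at 37 C/5% CO2; ONE-Glo, 30 min RT, luminescence read.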

[12] = qHTS assay for small molecule agonists of the antioxidant response element (ARE) signaling pathway measured by Nrf2-dependant transcriptional activity - cell viability counter screen (AID 720653; active = well fitted curve in the direction sought with a large enough effect in the repeat runs; an effect the other way counts as inactive or inconclusive; note: % is set by controls: 0 for no effect and ±100 for the full control effect); details: ARE-bla HepG2 viability, CellTiter-Glo ATP luminescence, 16 h; max response: stronger effect = lower value
Procedure, shortened: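 Cytotoxicity counter screen: intracellular ATP quantified by CellTiter-Glo luminescence in the same ARE-bla HepG2 plates, after 16 h compound exposure and a 2 h beta-lactamase substrate step.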

[13] = qHTS assay for cell viability of HEK293 cells (AID 743288); details: ATP luminescence (CellTiter-Glo), 18 h; max response: stronger effect = lower value; note: % is set by controls: 0 for no effect and ±100 for the full control effect; nearly all actives have a fitted effect of over 50% in size
Procedure, shortened: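 Parental HEK293 cells, 2,000 per well, preincubated at least 5 h at 37 C, then exposed to compounds in DMSO for 18 h at 37 C. Viability by CellTiter-Glo ATP luminescence after 30 min at room temperature.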

[14] = qHTS assay for cell viability of the p53RE-bla HCT-116 cell line (AID 743292); note: % is set by controls: 0 for no effect and ±100 for the full control effect; nearly all actives have a fitted effect of over 55% in size
Procedure, shortened: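 Luminescent ATP quantitation (CellTiter-Glo) served as the viability read-out; reagent was added after 16 h compound exposure at 37 C and read after 30 min at room temperature. Cells: p53RE-bla HCT-116, 4,000 per well.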

[15] = biological target: Nuclear receptor subfamily 1 group I member 2 (Rattus norvegicus) (UniProt Q9R1A7); assay: qHTS assay for small molecule activators of the rat pregnane X receptor (rPXR) signaling pathway (AID 651751; call rule not given here; note: 0% is about no effect); details: rPXR reporter cells, luciferase (One-Glo), 24 h
[16] = qHTS assay for small molecule activators of the human pregnane X receptor (PXR) signaling pathway (AID 720659; call rule not given here; note: 0% is about no effect)
[17] = biological target: Peroxisome proliferator-activated receptor gamma (Homo sapiens) (UniProt P37231); assay: qHTS assay for small molecule antagonists of peroxisome proliferator-activated receptor gamma signaling (AID 588537; active = well fitted inhibition curve with a large enough effect in the signal ratio, with a control signal flat, not every such curve was filed as active; the % refers to the signal ratio;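 note: reporter cells co-stimulated with 50 nM rosiglitazone agonist during compound treatment; % of control where 0% means no effect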)
Procedure, shortened: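 Antagonist mode, beta-lactamase reporter in HEK293; charcoal/dextran FBS 1%; 3000 cells/well, 37 C 6-6.5 h; cpd titration + rosiglitazone 50 nM final, 16 h 37 C; CCF4, 2 h RT; 460/530 nm; Hill fit → IC50, efficacy.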

[18] = biological target: Vitamin D3 receptor (Homo sapiens) (UniProt P11473); assay: qHTS assay for small molecule agonists of vitamin D receptor signaling (AID 588543; calls by dose curve;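 note: 0% = DMSO basal and 100% = reference agonist control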)
Procedure, shortened: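 VDR-UAS-bla HEK293T cells, 2000/well, 2% charcoal-stripped FBS; compound titration 16 h at 37 C; CCF4 beta-lactamase ratio read. Normalized to 50 nM 1-alpha,25-dihydroxyvitamin D3 (100%) and DMSO; Hill fit gives EC50, efficacy.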

[19] = qHTS assay for small molecule antagonists of peroxisome proliferator-activated receptor delta signaling (AID 588535); details: HEK293T PPARd-UAS-bla, beta-lactamase FRET ratio, 18 h; 460 nm channel;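 note: cells co-treated with a PPAR-delta agonist as stimulator during compound exposure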
Procedure, shortened: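 HEK293T PPAR-delta-UAS-bla cells, 4000/well, 2% charcoal/dextran FBS; 5 h 37 C; cpd titration; 18 h 37 C; CCF4 2 h RT; FI 460/530 nm; Hill fit → IC50, efficacy.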

[20] = biological target: Thyroid hormone receptor beta (Homo sapiens) (UniProt P10828); assay: qHTS assay for small molecule antagonists of thyroid hormone receptor beta signaling (AID 588547; active = well fitted inhibition curve with a large enough effect in the signal ratio, with a control signal flat, not every such curve was filed as active; the % refers to the signal ratio;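 note: cells stimulated with 0.4 nM T3 agonist during compound exposure; series mostly up to about 77 µM; % is set by controls: 0 for no effect and ±100 for the full control effect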); details: TR-UAS-bla HEK293, beta-lactamase ratio, antagonist mode, 18 h
Procedure, shortened: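 Inhibition of T3-driven (0.4nM final) beta-lactamase reporter activity was measured over 0.59 nM to 92 uM compound after 18 h at 37 C. The cells were GripTite HEK293 TR-UAS-bla in charcoal/dextran-stripped serum, with CCF4 ratio read-out and IC50 from Hill fits.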

Chain of Retinoic acid receptor RXR-alpha (Homo sapiens) (P19793 whole entry, looked up): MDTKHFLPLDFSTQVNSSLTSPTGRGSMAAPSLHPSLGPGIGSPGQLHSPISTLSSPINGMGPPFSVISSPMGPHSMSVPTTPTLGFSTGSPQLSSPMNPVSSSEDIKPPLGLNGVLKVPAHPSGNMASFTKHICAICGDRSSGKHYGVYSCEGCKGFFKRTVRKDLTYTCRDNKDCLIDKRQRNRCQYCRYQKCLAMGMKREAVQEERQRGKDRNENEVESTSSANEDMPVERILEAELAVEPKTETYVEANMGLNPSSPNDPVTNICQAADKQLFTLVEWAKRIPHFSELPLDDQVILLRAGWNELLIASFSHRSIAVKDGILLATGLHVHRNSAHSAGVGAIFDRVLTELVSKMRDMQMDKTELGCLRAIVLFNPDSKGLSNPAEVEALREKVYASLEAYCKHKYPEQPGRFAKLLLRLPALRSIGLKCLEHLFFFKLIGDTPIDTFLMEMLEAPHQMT
Chain of Peroxisome proliferator-activated receptor gamma (Homo sapiens) (P37231 whole entry, looked up): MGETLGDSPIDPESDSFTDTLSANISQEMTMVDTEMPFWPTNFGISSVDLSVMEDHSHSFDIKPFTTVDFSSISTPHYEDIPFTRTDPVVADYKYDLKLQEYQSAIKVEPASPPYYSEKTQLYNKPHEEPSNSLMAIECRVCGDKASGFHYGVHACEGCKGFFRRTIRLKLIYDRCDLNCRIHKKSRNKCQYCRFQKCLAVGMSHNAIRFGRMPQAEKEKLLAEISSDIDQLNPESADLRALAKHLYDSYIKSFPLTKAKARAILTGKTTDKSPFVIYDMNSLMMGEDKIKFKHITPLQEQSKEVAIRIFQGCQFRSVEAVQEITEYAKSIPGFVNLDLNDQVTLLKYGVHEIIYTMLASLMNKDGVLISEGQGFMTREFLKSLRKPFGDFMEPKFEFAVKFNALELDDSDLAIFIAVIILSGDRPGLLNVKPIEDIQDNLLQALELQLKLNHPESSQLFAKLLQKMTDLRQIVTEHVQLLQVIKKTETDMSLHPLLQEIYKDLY
Chain of Thyroid hormone receptor beta (Homo sapiens) (P10828 whole entry, looked up): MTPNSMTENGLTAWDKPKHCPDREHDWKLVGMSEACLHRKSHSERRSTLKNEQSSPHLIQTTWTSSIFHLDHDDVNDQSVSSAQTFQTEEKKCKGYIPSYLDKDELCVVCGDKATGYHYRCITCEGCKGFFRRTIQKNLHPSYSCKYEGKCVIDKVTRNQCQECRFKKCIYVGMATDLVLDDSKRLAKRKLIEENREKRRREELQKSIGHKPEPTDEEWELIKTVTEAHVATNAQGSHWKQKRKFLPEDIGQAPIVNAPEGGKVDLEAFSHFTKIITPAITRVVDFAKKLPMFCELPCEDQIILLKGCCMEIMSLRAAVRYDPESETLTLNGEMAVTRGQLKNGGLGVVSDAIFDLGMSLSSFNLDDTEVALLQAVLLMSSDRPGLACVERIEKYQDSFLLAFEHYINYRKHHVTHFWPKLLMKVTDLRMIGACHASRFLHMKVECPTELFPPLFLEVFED
Chain of Vitamin D3 receptor (Homo sapiens) (P11473 whole entry, looked up): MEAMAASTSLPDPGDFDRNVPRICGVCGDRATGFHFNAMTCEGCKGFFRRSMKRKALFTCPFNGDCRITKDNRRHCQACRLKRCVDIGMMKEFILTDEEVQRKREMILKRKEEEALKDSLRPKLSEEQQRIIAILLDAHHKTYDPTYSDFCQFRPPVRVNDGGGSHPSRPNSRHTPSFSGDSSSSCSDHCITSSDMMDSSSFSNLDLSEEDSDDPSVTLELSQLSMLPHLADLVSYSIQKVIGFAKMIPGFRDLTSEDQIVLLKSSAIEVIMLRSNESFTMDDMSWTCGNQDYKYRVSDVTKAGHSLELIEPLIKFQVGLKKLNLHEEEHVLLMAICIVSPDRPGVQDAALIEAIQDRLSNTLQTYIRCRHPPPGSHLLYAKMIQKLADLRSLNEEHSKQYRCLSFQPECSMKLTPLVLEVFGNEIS
Chain of Estrogen receptor (Homo sapiens) (P03372 whole entry, looked up): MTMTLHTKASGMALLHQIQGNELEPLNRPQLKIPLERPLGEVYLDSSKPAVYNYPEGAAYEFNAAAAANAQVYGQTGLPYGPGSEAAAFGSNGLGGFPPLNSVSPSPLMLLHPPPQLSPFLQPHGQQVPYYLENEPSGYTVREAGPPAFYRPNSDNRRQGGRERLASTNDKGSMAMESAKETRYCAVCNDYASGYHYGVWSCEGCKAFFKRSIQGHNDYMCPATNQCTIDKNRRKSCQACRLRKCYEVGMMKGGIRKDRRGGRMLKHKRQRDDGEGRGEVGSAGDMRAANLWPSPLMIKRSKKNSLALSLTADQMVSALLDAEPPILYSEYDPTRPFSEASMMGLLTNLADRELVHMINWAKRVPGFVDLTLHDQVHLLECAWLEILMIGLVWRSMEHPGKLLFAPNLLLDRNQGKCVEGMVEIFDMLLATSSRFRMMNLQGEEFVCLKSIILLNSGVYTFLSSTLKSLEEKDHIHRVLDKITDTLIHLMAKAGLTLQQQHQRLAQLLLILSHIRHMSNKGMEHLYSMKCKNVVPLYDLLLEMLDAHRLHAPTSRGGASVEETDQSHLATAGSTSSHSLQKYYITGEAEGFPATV
Chain of Peroxisome proliferator-activated receptor alpha (Homo sapiens) (Q07869 whole entry, looked up): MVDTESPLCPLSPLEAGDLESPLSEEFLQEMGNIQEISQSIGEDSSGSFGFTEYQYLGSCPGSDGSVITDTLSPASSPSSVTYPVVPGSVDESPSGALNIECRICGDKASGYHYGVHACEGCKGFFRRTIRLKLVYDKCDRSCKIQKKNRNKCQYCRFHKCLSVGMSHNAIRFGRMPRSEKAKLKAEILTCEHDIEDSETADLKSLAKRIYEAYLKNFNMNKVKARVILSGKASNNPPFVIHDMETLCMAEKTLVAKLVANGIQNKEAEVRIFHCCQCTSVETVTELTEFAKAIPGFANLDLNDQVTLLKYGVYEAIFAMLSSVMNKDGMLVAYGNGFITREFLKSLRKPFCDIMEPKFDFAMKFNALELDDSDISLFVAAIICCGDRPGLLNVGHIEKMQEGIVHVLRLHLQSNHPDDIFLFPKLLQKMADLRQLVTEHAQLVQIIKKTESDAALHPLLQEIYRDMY
Chain of Nuclear receptor subfamily 1 group I member 2 (Rattus norvegicus) (Q9R1A7 whole entry, looked up): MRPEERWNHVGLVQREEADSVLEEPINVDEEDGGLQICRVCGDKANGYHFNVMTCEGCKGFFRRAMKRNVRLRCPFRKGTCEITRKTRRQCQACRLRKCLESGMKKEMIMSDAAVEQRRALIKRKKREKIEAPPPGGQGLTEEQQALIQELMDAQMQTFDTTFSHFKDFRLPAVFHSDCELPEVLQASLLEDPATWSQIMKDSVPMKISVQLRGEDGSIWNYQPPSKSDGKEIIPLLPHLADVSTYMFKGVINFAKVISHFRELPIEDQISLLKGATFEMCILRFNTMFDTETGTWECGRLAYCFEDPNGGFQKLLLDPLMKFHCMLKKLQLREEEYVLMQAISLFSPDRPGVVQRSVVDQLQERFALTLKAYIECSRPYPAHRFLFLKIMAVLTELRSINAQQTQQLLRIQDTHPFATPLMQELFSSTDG

| Structure (SMILES) | Potency [1] | outcome [2] | max response [3] [%] | Potency [4] | Potency [5] | max response [6] [%] | max response [7] | activation [8] | activation [9] | max response [10] | Potency [11] | max response [12] | max response [13] | Potency [14] | max response [15] | outcome [16] | Potency [17] | outcome [18] | max response [19] [%] | activity change % (negative = inhibition) [20] |
| --- | --- | --- | --- | --- | --- | --- | --- | --- | --- | --- | --- | --- | --- | --- | --- | --- | --- | --- | --- | --- |
| CN(C)Cc1cc(CN(C)C)c(O)c(CN(C)C)c1 | inactive | inactive | -13.7 | inactive | inactive | -16.5 | -13.1% (inactive) | -4% (inactive) | -0.0067% (inactive) | -1.39% (inactive) | inactive | -15.7% (inactive) | -7.71% (inactive) | inactive | 1.59% (inactive) | inactive | – | – | – | – |
| CCOC(=O)C(C)Oc1ccc(Oc2cnc3cc(Cl)ccc3n2)cc1 (configuration not stated) | inactive | inactive | – | – | – | 22.1 | -14.1% (inactive) | – | 1.27% (inactive) | 11.2% (inactive) | – | -11.5% (inactive) | 4.59% (inactive) | – | – | inactive | inactive | inactive | – | – |
| CCCCC(CC)COP(=O)(O)OCC(CC)CCCC (configuration not stated) | inactive | – | – | – | inactive | -7.8 | -10.6% (inactive) | – | -0.89% (inactive) | – | inactive | -10.7% (inactive) | -5.86% (inactive) | inactive | 0.935% (inactive) | – | – | inactive | -17.6 | -4.02% (inactive) |
| C[C@]12CCC(=O)C=C1CC[C@@H]1[C@@H]2[C@@H](O)C[C@]2(C=O)[C@@H](C(=O)CO)CC[C@@H]12 | inactive | inactive | 19.7 | inactive | – | -18.8 | 1.07% (inactive) | -0.611% (inactive) | -0.37% (inactive) | 0.506% (inactive) | inactive | -8.31% (inactive) | -8.63% (inactive) | inactive | -0.971% (inactive) | inactive | inactive | inactive | – | 7.91% (inactive) |
| c1ccc2cc3ccccc3cc2c1 | inactive | inactive | -12.9 | inactive | inactive | 21.2 | -8.21% (inactive) | 7.64% (inactive) | 1.49% (inactive) | -0.274% (inactive) | – | -8% (inactive) | -2.63% (inactive) | inactive | 4.65% (inactive) | – | inactive | – | – | -13.8% (inactive) |
| O=C(O)c1cccc(C(=O)O)c1 | – | inactive | -13 | inactive | inactive | -5.27 | – | – | -2.6% (inactive) | -0.8% (inactive) | inactive | -9.16% (inactive) | -0.837% (inactive) | inactive | 0.205% (inactive) | inactive | inactive | – | -2.92 | 17% (inactive) |
| CCCCCCCC/C=C\CCCCCCCCCCCCC | inactive | inactive | 4.69 | inactive | inactive | -11.4 | 1.65% (inactive) | – | -0.312% (inactive) | -1.02% (inactive) | inactive | 1.5% (inactive) | -4.21% (inactive) | inactive | -1.72% (inactive) | inactive | inactive | – | 20.5 | – |
